PubChem BioAssay (EPA / NIEHS)
“And” between values parts separate entries of the source, which are not always exact repeats. Equal values may be shown once. Results filed as inconclusive are left out. A structure can be active in one record and inactive in another. The source made the active and inactive calls. Rule for the calls, unless noted: active = hit-call score of the fitted dose curve at least 0.9, where 1 is the maximum; inactive = score below 0.9.

Assays:
[1] = target: Retinoic acid receptor RXR-alpha (Homo sapiens) (UniProt P19793); experiment: ATG_RXRa_TRANS: Attagene TRANS-FACTORIAL HepG2 Assay for human Retinoid X Receptor alpha (RXRa) (AID 2283012; active = hit-call score of the fitted dose curve at least 0.9, where 1 is the maximum)
How it was run: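 Read-out: fluorescent reporter-transcript fragments quantified by capillary electrophoresis after RT-PCR. Transiently transfected HepG2 cells carrying GAL4-UAS reporters and NR-GAL4 chimeras were exposed to chemical for 24 h; activity scored as increase over DMSO.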

[2] = target: human Retinoid X Receptor beta (RXRb), RXRB (gene 6257) (UniProt P28702); experiment: ATG_RXRb_TRANS: Attagene TRANS-FACTORIAL HepG2 Assay for human Retinoid X Receptor beta (RXRb) (AID 2283013; active = hit-call score of the fitted dose curve at least 0.9, where 1 is the maximum)
How it was run: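 Read-out: reporter mRNA induction via RT-PCR plus capillary electrophoresis fluorescence, analysed as signal increase relative to DMSO. Cells were human HepG2, transiently transfected with GAL4-UAS reporter constructs and chimeric receptor-Gal4 fusions, dosed for 24 h.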

[3] = target: human Thyroid Receptor alpha (THRa1), THRA (gene 7067) (UniProt P10827); experiment: ATG_THRa1_TRANS: Attagene TRANS-FACTORIAL HepG2 Assay for human Thyroid Receptor alpha (THRa1) (AID 2283014; active = hit-call score of the fitted dose curve at least 0.9, where 1 is the maximum)
How it was run: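 Measured here is mRNA from a GAL4-UAS reporter in transfected HepG2 cells carrying a Gal4-fused receptor, 24 h post-dose. DMSO served as negative control and baseline.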

[4] = read-out: E-selectin (Homo sapiens) (UniProt P16581); experiment: BSK_3C_Eselectin: BioMAP Diversity Plus: 3C Assay for Eselectin Biomarker Activity (AID 2283015); conditions: primary human endothelial cells (HUVEC); actives raise or lower the signal;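 for outcome: cell surface E-selectin protein quantified by ELISA 24 h after dosing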
How it was run: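 Endpoint derived by bidirectional fitting against DMSO vehicle; signal is ELISA-detected E-selectin from primary HUVEC at 24 h post-dosing, with parallel SRB staining (0.1% SRB, 560 nm) flagging cytotoxicity.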

[5] = read-out: Interleukin-1 alpha (IL1a), IL1A (gene 3552); experiment: BSK_BE3C_IL1a: BioMAP Diversity Plus: BE3C Assay for Interleukin-1 alpha (IL1a) Biomarker Activity (AID 2283016); conditions: primary human bronchial epithelial cells; actives raise or lower the signal
How it was run: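 ELISA read-out of IL-1a from human lung bronchial epithelial primary cells, 24 h post-dose. Gain or loss of signal fitted relative to DMSO negative control.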

[6] = read-out: Monocyte Chemoattractant Protein-1 (MCP1), CCL2 (gene 6347); experiment: BSK_3C_MCP1: BioMAP Diversity Plus: 3C Assay for Monocyte Chemoattractant Protein-1 (MCP1) Biomarker Activity (AID 2283017); conditions: primary human endothelial cells (HUVEC); actives raise or lower the signal
How it was run: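 Using human vascular primary endothelium, researchers measured MCP-1 by ELISA 24 h after treatment, with DMSO serving as negative control for bidirectional fitting.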

[7] = read-out: Monocyte Chemoattractant Protein-1 (MCP1), CCL2 (gene 6347); experiment: BSK_4H_MCP1: BioMAP Diversity Plus: 4H Assay for Monocyte Chemoattractant Protein-1 (MCP1) Biomarker Activity (AID 2283018); conditions: primary human endothelial cells (HUVEC); actives raise or lower the signal
How it was run: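 HUVEC primary cells, 24 h post-dose, MCP-1 by ELISA. Gain or loss of signal fitted bidirectionally vs DMSO baseline. Cytotoxicity: SRB stain (0.1% after 10% TCA fixation), read 560 nm, parallel cultures.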

[8] = read-out: Human Leukocyte Antigen - DR isotype (HLADR), HLA-DRA (gene 3122); experiment: BSK_3C_HLADR: BioMAP Diversity Plus: 3C Assay for Human Leukocyte Antigen - DR isotype (HLADR) Biomarker Activity (AID 2283019); conditions: primary human endothelial cells (HUVEC); actives raise or lower the signal;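 for outcome: ELISA of cell-surface HLA-DR on HUVEC 24 h after dosing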
How it was run: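 Compound added to primary HUVEC cultures, 24 h incubation, then HLA-DR determined by ELISA; endpoint derived by bidirectional fitting relative to DMSO negative control.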

[9] = read-out: Interleukin-8 (IL8), CXCL8 (gene 3576); experiment: BSK_3C_IL8: BioMAP Diversity Plus: 3C Assay for Interleukin-8 (IL8) Biomarker Activity (AID 2283020); conditions: primary human endothelial cells (HUVEC); actives raise or lower the signal
How it was run: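 HUVEC, 3C stimulation; 24 h compound exposure; IL-8 read by ELISA; gain or loss of signal fitted relative to DMSO control.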

[10] = read-out: Monokine induced gamma interferon (MIG), CXCL9 (gene 4283); experiment: BSK_3C_MIG: BioMAP Diversity Plus: 3C Assay for Monokine induced gamma interferon (MIG) Biomarker Activity (AID 2283021); conditions: primary human endothelial cells (HUVEC); actives raise or lower the signal;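 for AC50: MIG protein level measured by immunoassay in the treated endothelial cultures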
How it was run: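 HUVEC, 3C system; 24 h chemical exposure; MIG by ELISA; bidirectional fit vs DMSO baseline.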

[11] = BSK_3C_SRB: Viability Assessment in the BioMAP Diversity Plus: 3C Assay (AID 2283023); conditions: primary human endothelial cells (HUVEC);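 note: cells read 24 h after compound dosing; fitted both ways against DMSO so a hit may be signal rise or drop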
How it was run: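 Overt cytotoxicity is gauged in parallel confluent HUVEC cultures by SRB total-protein staining at the time of biomarker measurement, 24 h after dosing. Gain or loss of signal is fitted versus DMSO.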

[12] = read-out: Matrix Metallopeptidase 1 (MMP1), MMP1 (gene 4312); experiment: BSK_BE3C_MMP1: BioMAP Diversity Plus: BE3C Assay for Matrix Metallopeptidase 1 (MMP1) Biomarker Activity (AID 2283024); conditions: primary human bronchial epithelial cells; actives raise or lower the signal
How it was run: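 ELISA read-out of MMP1 in human lung bronchial epithelial primary cultures, 24 h post-dose; bidirectional curve fit vs DMSO baseline, gain or loss of signal scored.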

[13] = read-out: Pselectin, SELP (gene 6403); experiment: BSK_4H_Pselectin: BioMAP Diversity Plus: 4H Assay for Pselectin Biomarker Activity (AID 2283026); conditions: primary human endothelial cells (HUVEC); actives raise or lower the signal
How it was run: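 HUVEC, 24 h chemical exposure; P-selectin read by ELISA. Bidirectional curve fit vs DMSO baseline; gain or loss of signal scored.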

[14] = BSK_4H_SRB: Viability Assessment in the BioMAP Diversity Plus: 4H Assay (AID 2283027); conditions: primary human endothelial cells (HUVEC);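 note: cells exposed to compound for 24 h before staining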;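 for AC50: curves fitted both ways versus DMSO so AC50 may be loss or gain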
How it was run: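 HUVEC, 24 h post-dose; 10% TCA fix, 0.1% SRB stain, A560 nm. Total protein = overt cytotoxicity, parallel to biomarker read. Bidirectional fit vs DMSO baseline.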

[15] = BSK_BE3C_SRB: Viability Assessment in the BioMAP Diversity Plus: BE3C Assay (AID 2283028); conditions: primary human bronchial epithelial cells;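 note: measured 24 h after chemical dosing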;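 for AC50: fitted both ways so AC50 may mark signal gain or loss versus DMSO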
How it was run: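 SRB total-protein staining (0.1%, after TCA fixation) of chemically dosed human bronchial epithelial primary cells at 24 h; DMSO serves as the negative control for bidirectional curve fitting.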

[16] = read-out: Thrombomodulin, THBD (gene 7056); experiment: BSK_3C_Thrombomodulin: BioMAP Diversity Plus: 3C Assay for Thrombomodulin Biomarker Activity (AID 2283029); conditions: primary human endothelial cells (HUVEC); actives raise or lower the signal
How it was run: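 HUVEC, 3C conditions; compound 24 h; thrombomodulin by ELISA; bidirectional curve fit vs DMSO baseline; parallel SRB total-protein staining for cytotoxicity.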

[17] = read-out: Urokinase-type plasminogen activator receptor (uPAR), PLAUR (gene 5329); experiment: BSK_4H_uPAR: BioMAP Diversity Plus: 4H Assay for Urokinase-type plasminogen activator receptor (uPAR) Biomarker Activity (AID 2283030); conditions: primary human endothelial cells (HUVEC); actives raise or lower the signal
How it was run: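 Endpoint derived via bidirectional curve fitting against DMSO baseline; readout was ELISA detection of uPAR on umbilical vein endothelial cells at 24 h post-treatment, with SRB-stained parallel cultures assessing cytotoxicity.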

[18] = read-out: Vascular endothelial growth factor receptor 2 (Homo sapiens) (UniProt P35968); experiment: BSK_4H_VEGFRII: BioMAP Diversity Plus: 4H Assay for Vascular endothelial growth factor receptor 2 (VEGFR2) Biomarker Activity (AID 2283031); conditions: primary human endothelial cells (HUVEC); actives raise or lower the signal;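 for AC50: cell-surface VEGFR2 protein level quantified by ELISA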
How it was run: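 In this multiplexed HUVEC system, biomarker ELISA was performed after 24 h chemical exposure. Parallel SRB staining (TCA fixation, 560 nm) tracked cytotoxicity; DMSO served as baseline.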

[19] = target: human Vitamin D Receptor (VDR), VDR (gene 7421) (UniProt P11473); experiment: ATG_VDR_TRANS: Attagene TRANS-FACTORIAL HepG2 Assay for human Vitamin D Receptor (VDR) (AID 2283022; active = hit-call score of the fitted dose curve at least 0.9, where 1 is the maximum)
How it was run: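 Multiplexed TRANS reporter in HepG2; 24 h treatment; reporter mRNA by RT-PCR plus capillary electrophoresis; upregulation scored relative to DMSO.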

[20] = BSK_3C_Vis: BioMAP Diversity Plus: 3C Assay for Morphology Visualization (AID 2283025); conditions: primary human endothelial cells (HUVEC);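 note: fitted both ways so gain or loss versus DMSO counts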;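 for AC50: light microscopy image of cell morphology used as background control; cells imaged 24 h after dosing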
How it was run: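 HUVEC, 3C system; light microscopy of morphology at 24 h post-dose. Bidirectional fit vs DMSO baseline. Secondary readout, background-control function.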

Chain of human Thyroid Receptor alpha (THRa1), THRA (gene 7067) (P10827 whole entry, looked up, the tested form may be a part): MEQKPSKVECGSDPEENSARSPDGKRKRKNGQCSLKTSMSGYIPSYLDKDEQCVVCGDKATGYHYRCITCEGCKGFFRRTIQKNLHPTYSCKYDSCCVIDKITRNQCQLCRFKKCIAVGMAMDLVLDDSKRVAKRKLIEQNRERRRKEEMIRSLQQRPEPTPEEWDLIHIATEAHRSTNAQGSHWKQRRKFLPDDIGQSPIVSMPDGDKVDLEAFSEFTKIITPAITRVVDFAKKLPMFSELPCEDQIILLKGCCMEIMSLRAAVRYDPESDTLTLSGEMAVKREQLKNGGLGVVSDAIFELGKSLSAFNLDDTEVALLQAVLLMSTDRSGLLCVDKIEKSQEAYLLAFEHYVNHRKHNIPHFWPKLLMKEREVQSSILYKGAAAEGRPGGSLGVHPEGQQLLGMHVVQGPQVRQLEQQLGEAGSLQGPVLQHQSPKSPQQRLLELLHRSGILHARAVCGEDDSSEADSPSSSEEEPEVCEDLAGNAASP
Chain of human Retinoid X Receptor beta (RXRb), RXRB (gene 6257) (P28702 whole entry, looked up, the tested form may be a part): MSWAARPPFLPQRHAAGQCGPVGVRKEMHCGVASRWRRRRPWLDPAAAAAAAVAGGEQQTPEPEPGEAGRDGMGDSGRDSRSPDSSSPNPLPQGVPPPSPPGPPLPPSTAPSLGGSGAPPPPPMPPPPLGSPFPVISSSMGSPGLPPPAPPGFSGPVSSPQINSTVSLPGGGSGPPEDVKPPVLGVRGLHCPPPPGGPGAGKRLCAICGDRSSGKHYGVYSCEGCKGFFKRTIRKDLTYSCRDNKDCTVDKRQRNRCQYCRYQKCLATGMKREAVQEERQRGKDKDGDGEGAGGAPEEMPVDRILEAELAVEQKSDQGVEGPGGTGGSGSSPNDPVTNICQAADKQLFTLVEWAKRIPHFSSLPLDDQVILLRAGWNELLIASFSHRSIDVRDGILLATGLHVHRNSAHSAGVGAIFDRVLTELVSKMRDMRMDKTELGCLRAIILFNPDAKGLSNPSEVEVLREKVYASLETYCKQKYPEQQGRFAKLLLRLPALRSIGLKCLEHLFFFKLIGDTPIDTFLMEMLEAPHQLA
Chain of human Vitamin D Receptor (VDR), VDR (gene 7421) (P11473 whole entry, looked up): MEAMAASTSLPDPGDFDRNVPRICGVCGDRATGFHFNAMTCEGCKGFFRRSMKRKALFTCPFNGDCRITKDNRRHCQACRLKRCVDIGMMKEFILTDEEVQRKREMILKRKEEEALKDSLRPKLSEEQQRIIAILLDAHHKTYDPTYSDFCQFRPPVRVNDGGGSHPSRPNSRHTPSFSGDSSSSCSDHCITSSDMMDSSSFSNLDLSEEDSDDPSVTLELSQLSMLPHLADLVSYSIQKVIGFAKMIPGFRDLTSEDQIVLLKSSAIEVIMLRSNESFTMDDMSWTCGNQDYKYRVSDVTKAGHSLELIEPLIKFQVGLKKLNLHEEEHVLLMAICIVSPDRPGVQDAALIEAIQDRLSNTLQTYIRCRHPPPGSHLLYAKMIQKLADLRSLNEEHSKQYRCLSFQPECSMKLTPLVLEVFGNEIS
Chain of E-selectin (Homo sapiens) (P16581 whole entry, looked up): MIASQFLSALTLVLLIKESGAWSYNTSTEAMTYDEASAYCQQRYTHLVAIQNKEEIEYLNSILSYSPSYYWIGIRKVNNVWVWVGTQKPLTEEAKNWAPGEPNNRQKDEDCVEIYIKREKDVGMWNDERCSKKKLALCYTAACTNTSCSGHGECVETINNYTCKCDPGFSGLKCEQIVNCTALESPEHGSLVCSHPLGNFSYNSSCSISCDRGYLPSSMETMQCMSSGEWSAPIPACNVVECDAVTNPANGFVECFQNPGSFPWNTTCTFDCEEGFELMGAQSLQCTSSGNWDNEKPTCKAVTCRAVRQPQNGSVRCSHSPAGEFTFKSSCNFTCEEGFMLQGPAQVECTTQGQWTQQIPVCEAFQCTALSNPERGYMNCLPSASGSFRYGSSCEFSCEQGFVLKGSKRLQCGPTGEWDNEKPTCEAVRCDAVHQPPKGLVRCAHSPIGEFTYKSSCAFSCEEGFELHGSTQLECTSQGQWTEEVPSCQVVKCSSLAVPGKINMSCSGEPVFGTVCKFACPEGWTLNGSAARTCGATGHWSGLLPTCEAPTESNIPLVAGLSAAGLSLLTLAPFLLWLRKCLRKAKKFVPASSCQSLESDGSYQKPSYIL
Chain of Retinoic acid receptor RXR-alpha (Homo sapiens) (P19793 whole entry, looked up, the tested form may be a part): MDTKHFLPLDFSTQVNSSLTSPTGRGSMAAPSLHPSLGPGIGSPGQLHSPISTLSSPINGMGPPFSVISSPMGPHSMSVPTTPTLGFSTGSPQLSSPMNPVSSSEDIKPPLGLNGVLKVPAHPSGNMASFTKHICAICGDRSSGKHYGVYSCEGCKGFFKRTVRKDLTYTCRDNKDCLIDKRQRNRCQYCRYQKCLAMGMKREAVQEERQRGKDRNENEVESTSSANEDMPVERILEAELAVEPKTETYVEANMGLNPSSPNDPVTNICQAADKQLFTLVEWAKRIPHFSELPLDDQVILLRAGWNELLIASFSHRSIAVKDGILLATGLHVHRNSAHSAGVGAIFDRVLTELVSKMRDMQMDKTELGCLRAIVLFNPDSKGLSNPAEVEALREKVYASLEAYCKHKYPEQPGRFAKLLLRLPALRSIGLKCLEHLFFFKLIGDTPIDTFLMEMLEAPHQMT

CCCCCCCCCCCC
outcome [1]: inactive | outcome [2]: inactive | outcome [3]: inactive | AC50 [4]: 20 µM (active) | outcome [4]: inactive | AC50 [5]: 9.52 µM (active) and 8.11 µM (active) | outcome [6]: inactive | outcome [7]: inactive | outcome [8]: inactive | outcome [9]: inactive | outcome [10]: inactive | AC50 [11]: 31.1 µM (active) and 30.4 µM (active) | outcome [12]: inactive | outcome [13]: inactive | outcome [14]: inactive | outcome [15]: inactive | AC50 [16]: 36.5 µM (active) | outcome [16]: inactive | outcome [17]: inactive | AC50 [18]: 28 µM (active) | outcome [18]: inactive

C[C@]12CC[C@@H]3c4ccc(O)cc4CC[C@H]3[C@@H]1C[C@@H](O)[C@@H]2O
outcome [1]: inactive | outcome [2]: inactive | outcome [3]: inactive | outcome [4]: inactive | outcome [5]: inactive | outcome [6]: inactive | outcome [7]: inactive | outcome [8]: inactive | outcome [9]: inactive | outcome [10]: inactive | outcome [19]: inactive | outcome [11]: inactive | outcome [12]: inactive | outcome [20]: inactive | outcome [13]: inactive | outcome [14]: inactive | outcome [15]: inactive | outcome [16]: inactive | outcome [17]: inactive | outcome [18]: inactive

NC(=NCCCCCCN=C(N)/N=C(\N)Nc1ccc(Cl)cc1)/N=C(\N)Nc1ccc(Cl)cc1
outcome [1]: inactive | outcome [2]: inactive | AC50 [3]: 8.56 µM (active) and 6.83 µM (active) | outcome [3]: inactive | AC50 [4]: 7.27 µM (active) | AC50 [5]: 4.74 µM (active) | AC50 [6]: 5.59 µM (active) | AC50 [7]: 1.47 µM (active) | AC50 [8]: 4.82 µM (active) | AC50 [9]: 3.88 µM (active) | AC50 [10]: 9.77 µM (active) | AC50 [11]: 4.85 µM (active) | AC50 [12]: 3.14 µM (active) | AC50 [13]: 4.81 µM (active) | AC50 [14]: 4.85 µM (active) | AC50 [15]: 4.74 µM (active) | AC50 [16]: 6.15 µM (active) | AC50 [17]: 4.47 µM (active) | AC50 [18]: 4.47 µM (active)

CCCCCCCCCCCCCCCCCC[N+](C)(C)Cc1ccccc1
outcome [1]: inactive | outcome [2]: inactive | AC50 [3]: 50 µM (active) | AC50 [4]: 2.68 µM (active) | AC50 [5]: 3.96 µM (active) | AC50 [6]: 0.716 µM (active) | AC50 [7]: 0.929 µM (active) | AC50 [8]: 0.515 µM (active) | AC50 [9]: 4.38 µM (active) | AC50 [10]: 5.26 µM (active) | outcome [19]: inactive | AC50 [11]: 0.299 µM (active) | AC50 [12]: 10 µM (active) | AC50 [20]: 0.425 µM (active) | AC50 [13]: 0.975 µM (active) | AC50 [14]: 2.63 µM (active) | outcome [15]: inactive | outcome [16]: inactive | AC50 [17]: 0.59 µM (active) | outcome [18]: inactive

CCCCN(C)C
outcome [1]: inactive | outcome [2]: inactive

CC(C)(c1ccc(Oc2ccc(N)cc2)cc1)c1ccc(Oc2ccc(N)cc2)cc1
outcome [1]: inactive | outcome [2]: inactive | outcome [3]: inactive
